Test results from PubChem BioAssay AID1563 (The Scripps Research Institute Molecular Screening Center, 2009).
Some of the results follow. A number with no mark means an inactive call. Cut-off read from the data, not from the text of the source: active = activation above about 21%; inactive = the rest.

These compounds were tested against Sphingosine 1-phosphate receptor 1 (Homo sapiens) (UniProt P21453) (assay: S1P1 receptor agonists, human, counter-screen for S1P4 agonist project, cell-based (AID 1563;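 note: 0% = vehicle wells and 100% = reference agonist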)). Conditions: S1P1 agonist cell-based assay, at 4.98 µM, active compounds read high.
Sphingosine 1-phosphate receptor 1 (Homo sapiens), sequence (P21453 whole entry, looked up): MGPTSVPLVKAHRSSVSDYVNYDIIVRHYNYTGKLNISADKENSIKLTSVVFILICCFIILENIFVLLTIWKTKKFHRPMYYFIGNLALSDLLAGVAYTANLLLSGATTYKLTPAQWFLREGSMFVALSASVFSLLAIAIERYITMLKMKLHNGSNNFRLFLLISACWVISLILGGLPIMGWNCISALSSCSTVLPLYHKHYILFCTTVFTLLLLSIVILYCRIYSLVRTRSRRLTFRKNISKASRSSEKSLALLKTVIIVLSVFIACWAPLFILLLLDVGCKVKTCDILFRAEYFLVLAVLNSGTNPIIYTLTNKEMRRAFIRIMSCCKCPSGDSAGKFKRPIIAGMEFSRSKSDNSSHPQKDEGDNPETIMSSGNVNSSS
CCC(C)NC(=O)C1c2ccccc2Oc2ccccc21 (centres undefined) was tested, and the activation was 0.8%.
Compound Cc1cc(NC(=O)c2cc(-c3cccs3)on2)nn1Cc1ccc(Cl)cc1 has an activation of 4.89%.
COc1ccc(-n2c(C)cc(C(=O)CN3C(=O)NC4(CCc5ccccc54)C3=O)c2C)cc1 (centres undefined) gave an activation of 1.51%.
Compound COc1ccccc1CNC(=O)CNC(=O)c1cn(-c2ccccc2OC)c(=O)c2ccccc12 has an activation of -2.71%.
In the case of COc1ccc(C2CC(c3cccs3)=NN2c2ccc(F)cc2)cc1OC (centres undefined), the activation is reported as 16.6%.
N/C(=N\OC(=O)Cc1ccc([N+](=O)[O-])cc1)c1ccccn1 showed an activation of -7.04%.
Cc1cc(C)nc(N(C#N)CC(=O)Nc2ccccc2)n1 gave an activation of 0.75%.
O=[N+]([O-])c1cccc(Nc2c3ccccc3nc3ccccc23)c1 was tested, and the activation was 11.6%.
In the case of CSc1sc(C(=O)NNC(=O)c2ccc(Cl)cc2)c2c1C=CCC2, the activation is reported as 2.26%.
In the case of COC(=O)[C@@H]1CC[C@H](C)[C@@H](c2ccc(C)cc2)N1C(=O)c1ccc(/C=N/O[C@H](C)c2cn([C@@H]3COC[C@H]3O)nn2)cc1, the activation is reported as -3.45%.
CC(=O)Nc1ccc(SCC(=O)Nc2ccccc2Oc2ccccc2)cc1 gave an activation of -3.81%.
Work on CCCCCNC(=O)c1cccnc1SCC(=O)Nc1ccccc1OC yielded an activation of 1.32%.
With O=C(COC(=O)Cc1ccc(F)cc1)Nc1cc(S(=O)(=O)N2CCOCC2)ccc1N1CCCC1 the activation was 5.34%.
With Cc1cc(C)c(C#N)c(SCC(=O)NN2CC(=O)N(c3ccccc3F)CC2=O)n1 the activation was -4.8%.
